# Tests used:
# Details in all cases: concentration: 1 μM, replicates: in singlicate; n = 1
# MAP4K4 = tested on: MAP4K4
# MAP4K5 = tested on: MAP4K5
# MAPKAPK2 = tested on: MAPKAPK2
# MAPKAPK5 = tested on: MAPKAPK5
# MARK1 = tested on: MARK1
# MARK2 = tested on: MARK2
# MARK3 = tested on: MARK3
# MARK4 = tested on: MARK4
# MAST1 = tested on: MAST1
# MEK1 = tested on: T1, MEK1
# T1 construct: gene MAP2K1
# MEK2 = tested on: T2, MEK2
# T2 construct: gene MAP2K2
# MEK3 = tested on: T3, MEK3
# T3 construct: gene MAP2K3
# MEK4 = tested on: T4, MEK4
# T4 construct: gene MAP2K4
# MEK5 = tested on: T5, MEK5
# T5 construct: gene MAP2K5
# MEK6 = tested on: T6, MEK6
# T6 construct: gene MAP2K6
# MELK = tested on: MELK
# MERTK = tested on: MERTK
# MET = tested on: MET
# MINK = tested on: T7, MINK
# T7 construct: gene MINK1
# MKK7 = tested on: MKK7
# 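Also: KINOMEscan kinase panel screen.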
SMILES,%Inh (MAP4K4) [%],%Inh (MAP4K5) [%],%Inh (MAPKAPK2) [%],%Inh (MAPKAPK5) [%],%Inh (MARK1) [%],%Inh (MARK2) [%],%Inh (MARK3) [%],%Inh (MARK4) [%],%Inh (MAST1) [%],%Inh (MEK1) [%],%Inh (MEK2) [%],%Inh (MEK3) [%],%Inh (MEK4) [%],%Inh (MEK5) [%],%Inh (MEK6) [%],%Inh (MELK) [%],%Inh (MERTK) [%],%Inh (MET) [%],%Inh (MINK) [%],%Inh (MKK7) [%]
Nc1nc(-c2nccs2)c(-c2ccnc3ccccc23)s1 [GW693542],4,0,28,0,0,0,0,1,0,0,0,0,36,45,0,56,22,2,51,0
O=C1NC(=O)C(N2CCc3ccccc32)=C1c1ccccc1Cl [SB-373598],26,24,33,8,9,10,0,17,0,13,0,0,9,8,0,12,27,17,4,20
Cc1c(O)cccc1Nc1ccnc2ccc(C(F)(F)F)cc12.Cl [GW466413],0,0,8,0,0,0,0,2,0,0,0,0,19,35,0,11,0,0,2,0
Cl.c1ccc(-c2n[nH]cc2-c2ccnc(-c3ccc(CN4CCOCC4)cc3)c2)nc1 [GW776245],0,0,13,0,0,6,1,28,0,14,49,0,27,5,0,5,8,16,8,0
Cn1ccc2ncnc(Oc3ccc(Nc4nc5ccccc5[nH]4)cc3)c21,0,0,0,0,0,9,0,13,0,0,0,0,0,11,0,0,8,0,0,0
Cc1cccc(-c2cc(Nc3ccncc3)c3ccccc3n2)n1 [GSK223675],0,0,13,0,0,0,0,0,0,0,0,0,0,0,0,0,4,0,10,5
Clc1cc(Cl)cc(Nc2ccnc(Nc3cc(Cl)cc(Cl)c3)n2)c1 [GSK175726],0,0,0,0,0,16,0,0,0,0,0,0,0,49,3,8,0,0,18,13
Cl.Oc1ccc(-c2nc(-c3ccccc3)[nH]c2-c2ccncc2)cc1 [SB-428218],0,0,13,0,0,0,0,0,0,0,0,0,0,17,1,2,0,0,11,0
Cc1cccc(-c2nc(-c3ccc(S(C)(=O)=O)cc3)sc2-c2ccnc(NCCc3ccccc3)c2)c1,0,0,0,0,0,11,0,0,0,0,7,0,25,0,8,0,0,0,0,0
